Results published in PubChem BioAssay AID1159580 (chemical genetic matrix, 2015).
Among all 5,500 compounds or so, about 2,000 (36%) were called active. Roughly 18% stayed inconclusive and do not appear here. Rule as the data show it: active = normalized growth mostly below about 0.91 (no sharp cut-off); inconclusive = no clear call, values can overlap the other calls; inactive = mostly above about 0.92. This is one part of the list.

Assay: chemical genetic growth profiling, strain panel (AID 1159580);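 also: tested at 20 µM; growth read once vehicle control cultures reached saturation at 30 °C; 1 = growth at the plate median or of vehicle wells; lower values mean less growth of the strain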
Settings: growth OD

Measured: normalized growth

CC(C)CCCC(C)[C@H]1CCC2C3C(=O)C=C4C[C@@H](O)CC[C@]4(C)C3CC[C@@]21C (stereo partly drawn)
inactive: S. cerevisiae deletion strains, locus YJL187C, strain SWE1, hits give low values 1 | S. cerevisiae deletion strains, locus YJR043C, strain POL32, hits give low values 1.01 | S. cerevisiae deletion strains, locus YJR066W, strain TOR1, hits give low values 0.948 | S. cerevisiae deletion strains, locus YKL009W, strain mrt4, hits give low values 1.07 | S. cerevisiae deletion strains, locus YKL068W, hits give low values 1.01 | S. cerevisiae deletion strains, locus YKL085W, strain MDH1 (second series), hits give low values 1.03 | S. cerevisiae deletion strains, locus YKL085W, strain MDH1, hits give low values 1.03 | S. cerevisiae deletion strains, locus YKL160W, strain elf1, hits give low values 0.981 | S. cerevisiae deletion strains, locus YKR001C, strain vps1, hits give low values 1.05 | S. cerevisiae deletion strains, locus YKR026C, strain gcn3, hits give low values 0.996 | S. cerevisiae deletion strains, locus YKR091W, strain srl3, hits give low values 1 | S. cerevisiae deletion strains, locus YLL001W, strain dnm1, hits give low values 0.998 | S. cerevisiae deletion strains, locus YLL026W, hits give low values 1.01 | S. cerevisiae deletion strains, locus YLL041C, strain sdh2, hits give low values 0.991 | S. cerevisiae deletion strains, locus YLR027C, strain aat2, hits give low values 0.989 | S. cerevisiae deletion strains, locus YLR039C, strain RIC1, hits give low values 1.08 | S. cerevisiae deletion strains, locus YLR058C, strain SHM2, hits give low values 1.06 | S. cerevisiae deletion strains, locus YLR102C, strain apc9, hits give low values 1.03 | S. cerevisiae deletion strains, locus YLR113W, strain HOG1, hits give low values 0.975 | S. cerevisiae deletion strains, locus YLR221C, strain rsa3, hits give low values 0.981 | S. cerevisiae deletion strains, locus YLR258W, strain gsy2, hits give low values 1.02 | S. cerevisiae deletion strains, locus YLR262C, strain YPT6 (second series), hits give low values 0.972 | S. cerevisiae deletion strains, locus YLR262C, strain YPT6, hits give low values 1.09 | S. cerevisiae deletion strains, locus YLR268W, strain sec22, hits give low values 1.07 | S. cerevisiae deletion strains, locus YLR320W, strain mms22, hits give low values 1.03 | S. cerevisiae deletion strains, locus YLR330W, strain CHS5, hits give low values 1.02 | S. cerevisiae deletion strains, locus YLR342W, strain FKS1 (second series), hits give low values 1.07 | S. cerevisiae deletion strains, locus YLR342W, strain FKS1, hits give low values 1 | S. cerevisiae deletion strains, locus YLR357W, strain rsc2, hits give low values 1.06 | S. cerevisiae deletion strains, locus YLR370C, strain arc18, hits give low values 0.984 | S. cerevisiae deletion strains, locus YLR371W, strain rom2, hits give low values 1.03 | S. cerevisiae deletion strains, locus YLR384C, strain iki3, hits give low values 0.997 | S. cerevisiae deletion strains, locus YLR418C, strain cdc73, hits give low values 1.04 | S. cerevisiae deletion strains, locus YML016C, strain PPZ1, hits give low values 1.03 | S. cerevisiae deletion strains, locus YML032C, strain rad52, hits give low values 1.02 | S. cerevisiae deletion strains, locus YML120C, strain ndi1, hits give low values 0.965 | S. cerevisiae deletion strains, locus YML124C, strain tub3, hits give low values 1.02 | S. cerevisiae deletion strains, locus YMR058W, strain fet3, hits give low values 0.992 | S. cerevisiae deletion strains, locus YMR078C, strain ctf18, hits give low values 1.05 | S. cerevisiae deletion strains, locus YMR125W, strain sto1, hits give low values 1.01 | S. cerevisiae deletion strains, locus YMR129W, hits give low values 0.989 | S. cerevisiae deletion strains, locus YMR205C, strain PFK2, hits give low values 1.05 | S. cerevisiae deletion strains, locus YMR223W, strain ubp8, hits give low values 1.02 | S. cerevisiae deletion strains, locus YMR231W, strain pep5, hits give low values 1 | S. cerevisiae deletion strains, locus YMR307W, strain GAS1, hits give low values 1.11 | S. cerevisiae deletion strains, locus YNL067W, strain RPL9B, hits give low values 1.02 | S. cerevisiae deletion strains, locus YNL071W, strain lat1, hits give low values 0.993 | S. cerevisiae deletion strains, locus YNL183C, strain NPR1, hits give low values 0.937 | S. cerevisiae deletion strains, locus YNL209W, strain ssb2, hits give low values 1 | S. cerevisiae deletion strains, locus YNL233W, strain BNI4, hits give low values 1.02 | S. cerevisiae deletion strains, locus YNL248C, strain rpa49, hits give low values 0.934 | S. cerevisiae deletion strains, locus YNL250W, strain rad50, hits give low values 1.03 | S. cerevisiae deletion strains, locus YNL271C, strain bni1, hits give low values 1.05 | S. cerevisiae deletion strains, locus YNL298W, strain CLA4, hits give low values 1.04 | S. cerevisiae deletion strains, locus YNL307C, strain MCK1, hits give low values 1.05 | S. cerevisiae deletion strains, locus YNL322C, strain KRE1 (second series), hits give low values 0.98 | S. cerevisiae deletion strains, locus YNR049C, strain mso1, hits give low values 0.996 | S. cerevisiae deletion strains, locus YNR052C, strain pop2, hits give low values 1.03 | S. cerevisiae deletion strains, locus YOL012C, strain htz1 1.19 | S. cerevisiae deletion strains, locus YOL147C, strain pex11, hits give low values 1.01 | S. cerevisiae deletion strains, locus YOR001W, strain rrp6, hits give low values 0.994 | S. cerevisiae deletion strains, locus YOR061W, strain CKA2, hits give low values 1.05 | S. cerevisiae deletion strains, locus YOR069W, strain VPS5, hits give low values 1.02 | S. cerevisiae deletion strains, locus YOR070C, strain gyp1, hits give low values 0.999 | S. cerevisiae deletion strains, locus YOR080W, strain dia2, hits give low values 1.04 | S. cerevisiae deletion strains, locus YOR083W, strain WHI5, hits give low values 0.969 | S. cerevisiae deletion strains, locus YOR106W, strain vam3, hits give low values 0.978 | S. cerevisiae deletion strains, locus YOR136W, strain idh2, hits give low values 1.04 | S. cerevisiae deletion strains, locus YOR144C, strain elg1, hits give low values 1.02 | S. cerevisiae deletion strains, locus YOR184W, strain ser1, hits give low values 1.06 | S. cerevisiae deletion strains, locus YOR231W, strain MKK1, hits give low values 1 | S. cerevisiae deletion strains, locus YOR265W, strain rbl2, hits give low values 0.996 | S. cerevisiae deletion strains, locus YOR270C, strain vph1, hits give low values 0.907 | S. cerevisiae deletion strains, locus YOR290C, strain snf2, hits give low values 1.07 | S. cerevisiae deletion strains, locus YOR316C, strain cot1, hits give low values 1.04 | S. cerevisiae deletion strains, locus YPL051W, strain arl3, hits give low values 0.981 | S. cerevisiae deletion strains, locus YPL055C, strain LGE1, hits give low values 1.05 | S. cerevisiae deletion strains, locus YPL078C, strain atp4, hits give low values 0.935 | S. cerevisiae deletion strains, locus YPL106C, strain sse1, hits give low values 1.08 | S. cerevisiae deletion strains, locus YPL240C, strain hsp82, hits give low values 0.985 | S. cerevisiae deletion strains, locus YPL241C, strain CIN2, hits give low values 1.01 | S. cerevisiae deletion strains, locus YPL256C, strain CLN2, hits give low values 0.989 | S. cerevisiae deletion strains, locus YPR119W, strain clb2, hits give low values 1.03 | S. cerevisiae deletion strains, locus YPR141C, strain kar3, hits give low values 1.03 | S. cerevisiae deletion strains, locus YPR163C, strain tif3, hits give low values 1.03 | S. cerevisiae deletion strains, locus YPR167C, strain met16, hits give low values 1.04 | S. cerevisiae deletion strains, strain wtn01, hits give low values 1.03 | S. cerevisiae strains, strain wild type, hits give low values 1.02
